Data on six compounds can be found in PubChem BioAssay (NCATS).

Each structure is given as a SMILES string. Results filed as inconclusive are left out. Activity calls are given as the source filed them. The call rests on the fitted dose curve; in most records, active means well fitted curve in the direction sought with a large enough effect; inconclusive means small, poorly fitted or top-dose-only effect, or another doubt; inactive means no such curve, though single readings can be large; an effect the other way counts as inactive or inconclusive.

A short description of experiment [1]: Primary qHTS for inhibitors of nuclear receptor binding SET domain protein 2 (NSD2) in an isogenic RCH-ACV NSD2 p.E1099K mutant (9B) (AID 1645876).
Experiment [2] in a line: Primary qHTS for inhibitors of nuclear receptor binding SET domain protein 2 (NSD2) in an RCH-ACV wild type WT cells (2C) (AID 1645877). (In general: In qHTS, concentration-response curves come from the screen itself.)
Further: nearly all actives have a fitted effect of over 70% in size.

For the compound `COC(=O)CC(O)C1OC(c2ccccc2)C(O)C1O` (configuration not stated), the Potency entry in experiment [1] and in experiment [2] was “inactive” throughout.

As for `COC(=O)C1=CO[C@@H](O[C@@H]2O[C@H](CO)[C@@H](O)[C@H](O)[C@H]2O)[C@H]2[C@@H]1C=C[C@@]21C=C([C@H](C)O)C(=O)O1`, the Potency result in experiment [1] and in experiment [2] was “inactive” in each case.

For the compound `C[C@@H]1O[C@@H](O[C@H]2[C@H](O)[C@@H](O[C@@H]3O[C@H](CO)[C@@H](O)[C@H](O[C@@H]4O[C@H](CO)[C@@H](O)[C@H](O)[C@H]4O)[C@H]3O)[C@H](O[C@H]3CC[C@@]4(C)C(=CC[C@@H]5C4CC[C@@]4(C)C5C[C@@H]5OC6(CC[C@@](C)(CO[C@@H]7O[C@H](CO)[C@@H](O)[C@H](O)[C@H]7O)O6)[C@@H](C)[C@@H]54)C3)O[C@@H]2CO)[C@H](O)[C@H](O)[C@H]1OC1OC(CO)C(O)C(O)C1O` (some centres not stated), the outcome in experiment [1] and in experiment [2] was “inactive [at 9.23 µM]” in each case.

`CC(=O)O[C@@H]1[C@@H](O)[C@H](O[C@H]2CC[C@]34C[C@]35CC[C@]3(C)[C@@H]([C@@]6(C)CC[C@@H](C(C)(C)O)O6)[C@@H](O)C[C@@]3(C)[C@@H]5C[C@H](O[C@@H]3O[C@H](CO)[C@@H](O)[C@H](O)[C@H]3O)[C@H]4C2(C)C)OC[C@H]1O`: the Potency entry in experiment [1] and in experiment [2] was “inactive” in each case.

Regarding `CC(C)CCC[C@@H](C)[C@H]1CC[C@H]2[C@@H]3CC(=O)[C@H]4C[C@@H](O)CC[C@]4(C)[C@H]3CC[C@]12C`, the Potency result in experiment [1] and in experiment [2] was “inactive” in each case.

On to `C=CC(C)(O)CC[C@H]1C(=C)CCC2[C@](C)(C(=O)O)CCC[C@@]21C` (some centres not stated), for which the Potency entry in experiment [1] and in experiment [2] was “inactive” throughout.
